The list shows a part of the results. Records with an inconclusive call do not appear. Calls of active or inactive are those of the source. The call rests on the fitted dose curve; in most records, active means well fitted inhibition curve with a large enough effect; inconclusive means small, poorly fitted or top-dose-only effect, or another doubt; inactive means no such curve, though single readings can be large or run the other way.
Each molecule was assayed against Vitamin D3 receptor (Homo sapiens) (UniProt P11473) (assay: qHTS for Inhibitors of the vitamin D receptor (VDR): Hit Validation in Primary Screen (AID 602199)). Settings: VDR-coactivator inhibition assay, qHTS confirmation.
Excerpt: The vitamin D receptor (VDR) is a ligand-activated transcription factor and is partially responsible for the regulation of the endocrine system. This includes the transcriptional regulation of genes involved in the production of the parathyroid hormone (PTH) and the regulation of the blood calcium level. High levels of PHT can cause hypercalcemia in the case of primary and tertiary hyperparathyroidism. The VDR-mediated gene regulation, activated by its ligand 1,25-dihydroxyvitamin D3 (1,25-(OH)2D3), is governed by the recruitment of coactivators. Our hypothesis is that small molecules, with the ability to inhibit the interaction between VDR and certain coactivators, are able to selectively modulate VDR-mediated transcription. Our long term objective is the application these VDR-coactivator inhibitors to study the role of VDR-coactivator binding for specific VDR regulated genes. Ultimately, these molecules can be developed into new treatments for hypercalcemic hyperparathyroidism. No small molecule or non-peptide inhibitors are known for the VDR-coactivator interaction.
In a collaboration between the University of Wisconsin, Milwaukee and the NIH Chemical Genomics Center (NCGC) a HTS-compatible enzymatic assay was developed. The assay uses fluorescence polarization as its read-out to measure the inhibition between VDR and coregulator peptide SRC2-3 exerted by small molecules. This assay was used to screen the NIH Molecular Libraries Small Molecule Repository (MLSMR).
NIH Chemical Genomics Center [NCGC]
NIH Molecular Libraries Probe Centers Network [MLPCN]
Assay Submitter (PI): Alexander Arnold, University of Wilwaukee
Four microliter of either 800nM VDR, 5uM LG19078, and […]nM SRC2-3 Alexa 647 (all final concentrations) in columns 1, 2, and 5 to 48 or […]nM SRC2-3 Alexa 647 in columns 3 and 4 are dispensed into black medium-binding solid bottom Greiner plates. Both solutions are kept at 4 deg C and protected from light and dispensed using a Kalypsys dispenser. Then 23nl of compounds and controls are added with Kalypsys pintool. The control is 26.5mM CBT358 (final concentration of 151uM) and the compounds' final range in concentration is 457nM - 114uM. Plate is centrifuged at 1000 RPM for 15 seconds to remove any residual bubbles. The plate is then incubate at ambient room temperature for 2 hours. It is then read on the Envision for a fluorescent polarization read-out (Ex 620 nm/Em 688 nm)
Potency means the concentration at half of the fitted maximal effect.

Vitamin D3 receptor (Homo sapiens), sequence (P11473 whole entry, looked up): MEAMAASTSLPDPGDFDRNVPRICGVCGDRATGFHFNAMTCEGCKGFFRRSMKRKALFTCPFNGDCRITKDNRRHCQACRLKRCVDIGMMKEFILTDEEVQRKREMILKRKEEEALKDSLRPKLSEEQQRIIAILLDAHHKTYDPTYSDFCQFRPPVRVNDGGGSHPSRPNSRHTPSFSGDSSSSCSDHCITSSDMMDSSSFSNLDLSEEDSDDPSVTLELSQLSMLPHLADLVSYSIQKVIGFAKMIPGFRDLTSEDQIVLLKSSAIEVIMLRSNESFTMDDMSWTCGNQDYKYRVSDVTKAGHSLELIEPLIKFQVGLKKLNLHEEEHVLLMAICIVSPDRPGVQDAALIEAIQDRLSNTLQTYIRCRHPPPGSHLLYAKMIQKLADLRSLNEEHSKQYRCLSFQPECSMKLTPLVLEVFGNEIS

Potency, active:
O=C(Nc1ccccc1)c1nnsc1S(=O)(=O)c1ccc(Cl)cc1 16.8 µM
O=C(Nc1nc(-c2ccncc2)cs1)C1COc2ccccc2O1 (stereo not given) 2.82 µM
COc1ccc(OCc2nnc3n2N=C(c2ccccc2)C(CC(=O)O)S3)cc1 (stereo not given) 1.58 µM
Cc1cccc(Oc2c([N+](=O)[O-])c(=O)n(C)c3ccccc23)c1 21.2 µM
O=C(/C=C/c1ccccc1)c1ccccc1O 23.8 µM
CCOC(=O)c1sc(=S)n2c1[nH]c(=O)c1ccc(C(=O)OC)cc12 7.94 µM
CCOC(=O)c1sc(NC(=O)CSc2nc(C)cc(C(F)(F)F)n2)c(C#N)c1C 11.9 µM
O=c1[nH]c2ccccc2n2c(-c3ccccc3)nnc12 9.47 µM
O=C1C=C(c2ccc(Cl)cc2)C(=O)N1Nc1ccccc1 2.99 µM
Cc1cccc(CS(=O)(=O)c2ncc(Cl)c(C(=O)Nc3ccc(F)cc3)n2)c1 3.36 µM
CCOC(=O)N1CCN(C(c2cccnc2)c2ccc3cccnc3c2O)CC1 (stereo not given) 7.52 µM
CN(C)N=Nc1ccc2nc[nH]c2c1 10.6 µM
CCOc1ccc(N(Cc2ccccc2)C(=O)c2nc(S(C)(=O)=O)ncc2Cl)cc1 4.47 µM
O=c1cc(CO)oc(C(Nc2cccc(C(F)(F)F)c2)c2ccccn2)c1O (stereo not given) 16.8 µM
Cc1ccc(-c2nc3ccccn3c2Nc2c(C)cccc2C)o1 17.8 µM
O=c1[nH]c(/C=C\c2cccc(C(F)(F)F)c2)nc(O)c1[N+](=O)[O-] 18.9 µM
COc1ccc(CS(=O)/C(Cl)=C(/Cl)C(=O)Nc2ccc(OC)nc2)cc1 (stereo not given) 5.97 µM
CC(=O)N(C1=C(Cl)C(=O)c2ccccc2C1=O)c1ccc(C(=O)O)cc1 7.94 µM
COC(=O)c1sc(-c2ccc(C(C)(C)C)cc2)cc1NC(=O)/C=C/C(=O)O 11.9 µM
Cc1nc(-c2ccccc2)sc1C(=O)/C=C/c1ccccc1 16.8 µM
O=[N+]([O-])/C=C/c1ccc2c(ccn2Cc2ccccc2)c1 6.7 µM
C[C@@H](NC(=O)OC(C)(C)C)c1nnc(S(=O)(=O)Cc2ccccc2)o1 11.2 µM
CCCCS(=O)(=O)c1oc(-c2cccs2)nc1S(=O)(=O)c1ccccc1 2.24 µM
COC(=O)/C=C\C(=O)Nc1cccc([N+](=O)[O-])c1 5.32 µM
Cc1cc(C)nc(S/C=C/C(=O)c2ccccc2)n1 3.55 µM
C=CCOc1ccc(/C=C2/C(=O)ON=C2C)cc1OCC 10.6 µM
O=C(/C=C/c1ccc(Cl)cc1Cl)c1cccnc1 9.47 µM
Cc1ccc(O)c(NC(=O)CCS(=O)(=O)c2nc(-c3ccc4c(c3)OCO4)cc(C(F)(F)F)n2)c1 14.1 µM
O=C(/C=C/c1ccc(Cl)c([N+](=O)[O-])c1)c1cccnc1 2.51 µM
CC1CCN(C(=S)c2ccc(-c3ccc(Cl)cc3Cl)o2)CC1 21.2 µM
O=C(CCN1CCc2ccccc2C(O)(c2ccccc2)C1)c1ccc2c(c1)OCCO2 (stereo not given) 10.6 µM
CC(=O)N1CC[n+]2c(-c3ccc([N+](=O)[O-])cc3)csc21 10 µM
CSc1nnc(NC(=O)c2nc(S(=O)(=O)Cc3ccc(C)cc3)ncc2Cl)s1 7.52 µM
c1ccc2c(C[n+]3csc4ccccc43)cccc2c1 5.62 µM
O=[N+]([O-])c1c(NCCO)cc(Sc2nc3ccccc3s2)c2nonc12 3.36 µM

Reference: PubChem BioAssay (NCATS)
